Data on 84 molecules can be found in PubChem BioAssay AID652048 (National Center for Advancing Translational Sciences (NCATS), 2013).

“And” between values parts separate entries of the source, which are not always exact repeats. Equal entries are not always repeated. Among all 410,000 compounds or so, about 2,400 (0.59%) were called active. Cut-off read from the data, not from the text of the source: active = max activation above about 30%; inactive = the rest. Many of the other results were omitted from the sample, so actives are more common in it than they were. Some structures have more than one record in an assay (separate samples or runs), and their calls can disagree.

D(3) dopamine receptor (Homo sapiens), sequence (P35462 whole entry, looked up): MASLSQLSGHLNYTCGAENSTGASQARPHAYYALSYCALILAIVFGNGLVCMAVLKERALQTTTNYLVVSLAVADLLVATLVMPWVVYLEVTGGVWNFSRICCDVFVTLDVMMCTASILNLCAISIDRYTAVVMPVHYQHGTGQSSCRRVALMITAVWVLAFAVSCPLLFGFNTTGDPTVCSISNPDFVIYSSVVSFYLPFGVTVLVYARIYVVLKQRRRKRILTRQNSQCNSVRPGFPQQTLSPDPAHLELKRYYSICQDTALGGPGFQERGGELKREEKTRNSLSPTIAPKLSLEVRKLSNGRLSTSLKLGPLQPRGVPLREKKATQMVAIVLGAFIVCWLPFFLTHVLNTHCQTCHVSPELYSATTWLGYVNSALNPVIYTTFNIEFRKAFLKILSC

The assay addresses D(3) dopamine receptor (Homo sapiens) (UniProt P35462). Briefly: qHTS of D3 Dopamine Receptor Agonist: qHTS. Note: 0% is about no effect. The following applies: D3R DiscoveRx beta-arrestin cells, luminescence, 90 min; stronger effect = higher value. The method, boiled down: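 Cells at 1500/well, incubated overnight, then treated with pinned compounds (dopamine as control) for 90 min at 37 degrees C. DiscoveRx reagent added for 30 - 60 minutes at room temperature; luminescence read.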
On the technique in general: qHTS replaces the single test concentration by a dilution series.
In the case of `CS(=O)(=O)NC(=O)CCC/C=C\C[C@H]1C(=O)C[C@@H](O)[C@@H]1/C=C/[C@H](O)COc1ccccc1`, the max activation was -14.2% (inactive). In the case of `Cc1cccc(N2CCN(C(=O)CCn3c(=O)c4cccn4c4cccnc43)CC2C)c1` (centres undefined), the max activation is 14.9% (inactive).

In the case of `Cc1ccnc(SCCn2c(Br)nc3c2c(=O)[nH]c(=O)n3C)n1`, the max activation is 5.98% (inactive). As for `CCCC(=O)N1CCN(c2nc3c(OC)ccc(C)c3s2)CC1`, the figure is 3.21% (inactive); as for `O=C(COc1ccc(Cl)cc1Cl)NCCCNC(=O)c1cnccn1`, 5.48% (inactive); as for `Cc1c(OC(C)C(=O)N[C@@H](Cc2ccccc2)C(=O)O)ccc2c3c(c(=O)oc12)CCCC3` (some centres undefined), 37.1% (active). Next, `CCC(=O)N1CCc2cc(S(=O)(=O)NC(Cc3ccccc3)C(=O)NCc3ccc(C)cc3)ccc21` (centres undefined): 3.11% (inactive).

For the molecule `Cc1cc(C)cc(NC(=O)c2cnc3sc(N4CCCC4)nn3c2=O)c1`, the max activation is 19.3% (inactive). Next, `Cc1cccc2nc(CSc3nc4[nH]ncc4c(=O)n3-c3cccc(Cl)c3)cc(=O)n12`: 32.7% (active); `COC(=O)c1ccc2nc(-c3ccc(C)cc3)c(Cc3ccc(OC)cc3C)n2c1`: -2.45% (inactive). For the molecule `Cc1cc(C)c(NC(=O)Cn2c(SCC(=O)NCc3ccccc3)nc3ccccc32)c(C)c1`, the max activation is -11.4% (inactive).

On to `O=C(Nc1ncccc1O)c1ccc(S(=O)(=O)N2CCCC2)cc1`, for which the max activation was 1.73% (inactive). As for `O=C(COC(=O)c1cc(=O)[nH]c2ccccc12)NCc1cccc(Cl)c1`, the figure is 3.7% (inactive); as for `Cc1cc2nc(-c3ccc(NC(=O)c4cc5ccccc5o4)cc3)oc2cc1C`, 2.05% (inactive). As for `COc1cc(C(=O)N2CCOCC2)cc(OC)c1OC`, the figure is 4.3% (inactive) and 9.01% (inactive); as for `COc1cc(C#Cc2ccc3cc(CCCO)oc(=O)c3c2)cc(OC)c1`, 41.1% (active); as for `CCc1ccc(C(=O)NC(=S)Nc2ccccc2N2CCOCC2)cc1`, -1.31% (inactive). In the case of `COC(=O)c1c(-c2ccsc2)oc2ccc(-c3cc(OC)c(OC)c(OC)c3)cc12`, the max activation is 45.2% (active).

On to `Cc1noc(C)c1C(=O)NCCc1ccc(S(N)(=O)=O)cc1`, for which the max activation is 4.23% (inactive). As for `CCN(C(=O)c1sc2cc(OC)ccc2c1Cl)c1ccccc1`, the figure is -6.98% (inactive); as for `COc1ccc(CNC(=O)C(C)NCc2ccccc2Cl)cc1` (centres undefined), -7.27% (inactive); as for `COc1cccc2c1cc1c(=O)n(CC(=O)N3CCN(c4cccc(Cl)c4)CC3)nc(C)n12`, 9.45% (inactive).

For the molecule `Cc1ccc(CNC(=O)c2cccc3c2C(=O)c2ccc(N4CCC(C)CC4)cc2S3(=O)=O)cc1`, the max activation is 54.8% (active). As for `Cc1cccc(N2CCN(S(=O)(=O)c3ccc4[nH]c5c(c4c3)CCCCC5)CC2)c1C`, the figure is -5.55% (inactive); as for `Cc1ccccc1NC(=O)c1c(NC(=O)c2ccccc2F)sc2c1CCC(C)C2` (centres undefined), 4.23% (inactive); as for `Cc1ccc(CNC(=O)c2ccccc2CCc2ccccc2)cc1`, 31.4% (active).

With `COCc1cccc(-c2csc(C(O)c3ccc(F)cc3)n2)c1` (centres undefined), the max activation was -13.4% (inactive).

Consider `COc1cc(C(=O)NCC(=O)N2CC=C(c3ccccc3)CC2)cc(OC)c1OC`, for which the max activation is -3.75% (inactive). As for `C/C(=N\NC(=O)CNc1cccc2ccccc12)c1ccc(Br)s1`, the figure is 30.4% (active); as for `CCN=C1S/C(=C\c2cc(Br)ccc2OCC(=O)OCC)C(=O)N1CC`, 5.26% (inactive); as for `CC1CCCCN1CC(=O)N1CCCc2c1c(=O)oc1ccc(OCc3ccccc3)cc21` (centres undefined), -16.2% (inactive). Next, `COc1cc(NS(=O)(=O)c2cccs2)cc(OC)c1`: -2.4% (inactive); `Cc1noc(C)c1C(=O)Nc1ccccn1`: 31.1% (active). Next, `Cc1ccc(N2C(=O)C(NC(=O)c3c(F)cccc3F)(C(F)(F)F)C3=C2CC(C)(C)CC3=O)cc1` (centres undefined): -17.5% (inactive); `CCc1ccc(-n2nnc(-c3nc(-c4ccccc4)no3)c2C)cc1`: 6.45% (inactive); `CCOc1ccc(CNC(=O)c2cc(=O)[nH]c3ccc(S(=O)(=O)N4CCCCC4)cc23)cc1`: 1.15% (inactive).

As to `Oc1ccc(-c2nc3ccc(Cl)cn3c2Nc2ccc3c(c2)OCO3)cc1`, the max activation was 6.89% (inactive). For the molecule `Cc1ccc(C(=O)Nc2cc3c(cc2N2CCCC2)n(C)c(=O)c(=O)n3C)cc1`, the max activation was -5.76% (inactive). As for `CN1CC[C@H](c2c(O)cc(O)c3c(=O)cc(-c4ccccc4Cl)oc23)[C@H](O)C1`, the figure is 6.48% (inactive); as for `COc1ccc(CCn2ccc(O)c(Cc3ccc(Cl)cc3Cl)c2=O)cc1OC`, -10.8% (inactive); as for `Cc1noc(C)c1C(=O)NC(C)c1ccc2c(c1)OCO2` (centres undefined), 17.7% (inactive). As for `O=C(CSc1nc2ccccc2c(=O)[nH]1)Nc1nc(-c2ccc(Br)cc2)cs1`, the figure is 37.7% (active); as for `CCc1ccccc1N1C(=O)CN(S(=O)(=O)CC)CC1(C)C(=O)NC1CCCCC1` (centres undefined), -18.4% (inactive). On to `CCCOc1ccc(NC(=O)CC2C(=O)N(c3ccccc3)C(=O)N2Cc2ccco2)cc1` (centres undefined), for which the max activation was 8.76% (inactive).

With `CC/C(=N\NC(=O)c1ccccc1Cl)c1ccc(Br)s1`, the max activation was 5.71% (inactive). Next, `CSCCC(NS(=O)(=O)c1ccc(C)cc1)C(=O)N1CCCC1` (centres undefined): -0.577% (inactive); `COc1cc(CNCCSc2nnnn2C)ccc1OCc1ccc(Cl)cc1Cl`: -19% (inactive); `COc1cccc2cc(-c3nc(Cl)c4c5c(sc4n3)CC(C)CC5)c(=O)oc12` (centres undefined): 8.91% (inactive). As for `COc1ccc(-c2cn3c(n2)sc2cc(C(=O)Nc4ccc(F)cc4)ccc23)cc1`, the figure is 13.3% (inactive). `O=c1c(=O)n(Cc2c(F)cccc2Cl)ccn1Cc1ccccc1`: the max activation was -9.07% (inactive).

On to `Cc1ccc(NC(=O)[C@H](Cc2ccccc2)NC(=O)CC[C@H]2O[C@@H](n3ccc(=O)[nH]c3=O)[C@H](O)[C@@H]2O)cc1C`, for which the max activation is 63.9% (active). Next, `Cn1c(=O)c(=O)n(C)c2cc(S(=O)(=O)CCC(=O)N3CCCCC3)ccc21`: -3.93% (inactive).

Turning to `O=C(CC[C@H]1O[C@@H](n2ccc(=O)[nH]c2=O)[C@H](O)[C@@H]1O)N[C@H](Cc1ccccc1)C(=O)NCCCN1CCCC1=O`, the max activation was -10.2% (inactive).

On to `CCCn1nc(C(=O)OCc2nc(N)nc(Nc3ccccc3C)n2)c2ccccc2c1=O`, for which the max activation is 31.8% (active).

As to `FCOC(C(F)(F)F)C(F)(F)F`, the max activation was 9.08% (inactive).

Take `Cc1ccc(C)c(N2CCN(C(=O)CCc3c(C)nc4c(c3C)c(=O)n(C)c(=O)n4C)CC2)c1`: the max activation is 1.37% (inactive). For `CCCCn1nc(C(=O)OCC(=O)Nc2sccc2C(N)=O)c2ccccc2c1=O`, the max activation is 39.2% (active). Next, `CCOc1ccccc1N(CC)C(=O)c1cc2ccc3cccnc3c2[nH]1`: 8.81% (inactive). As for `CCCn1nc(C(=O)NNC(=O)CSCC(=O)Nc2cc(C)on2)c2ccccc2c1=O`, the figure is -7.71% (inactive). Consider `Cc1ccc(OCCSc2nc(-c3cccs3)nc3cc(=O)[nH]n23)cc1Cl`, for which the max activation is 6.63% (inactive). As for `C=CCOc1c2ccc(C(=O)N(CC)c3ccc(OC)cc3)cc2nn1C`, the max activation was 36.4% (active).

Regarding `Cc1ccc(Cl)cc1N1CCN(C(=O)c2cccn3c(=O)c4cc(Cl)ccc4nc23)CC1`, the max activation is 1.63% (inactive). Turning to `CCOC(=O)c1c(NC(=O)c2cc(-c3ccc(Cl)cc3)on2)sc2c1CCCC2`, the max activation is -8.12% (inactive). Next, `C=O`: 7.37% (inactive).

`CO/N=C(\C(=O)N[C@@H]1C(=O)N2C(C(=O)O)=C(C[N+]3(C)CCCC3)CS[C@H]12)c1csc(N)n1`: the max activation is 2.02% (inactive). Next, `NNc1nnc(NN)c2ccccc12`: -0.65% (inactive); `CN(C)c1ccnc(Oc2ccc(F)cc2)c1C#N`: 2.14% (inactive).

As for `Cc1c(NS(=O)(=O)c2ccc(Cl)cc2)c(=O)n(-c2ccccc2)n1C`, the max activation is 0.215% (inactive).

Regarding `COc1ccccc1NC(=O)c1oc2ccccc2c1NC(=O)C(C)C`, the max activation was 2.74% (inactive). As for `CCc1ccc(S(=O)(=O)Nc2cc3c(cc2N2CCCCC2)n(C)c(=O)c(=O)n3C)cc1`, the figure is 33.6% (active); as for `Cc1c(OC(C)C(=O)NCC2CCC(C(=O)O)CC2)ccc2c1oc(=O)c1ccccc12` (centres undefined), -0.808% (inactive); as for `CCOc1cc(/C=C(\C#N)C(=O)Nc2ccccc2C)ccc1OCc1cc(=O)n2nc(CC)sc2n1`, -12.7% (inactive).

For the molecule `COc1ccc(-c2cn3c(n2)sc2cc(C(=O)Nc4ccccc4F)ccc23)cc1`, the max activation was 35.4% (active). As for `COc1ccc2c(c1)c(=Cc1ccc(N(C)C)cc1)c1cc(-c3ccccc3)[n+](C)n12`, the figure is 1.19% (inactive). Next, `Brc1cccc(-c2nnn3c2nc(NC2CCCCC2)c2ccccc23)c1`: -2.96% (inactive). With `Cc1oc2ncnc(N3CCCCC3)c2c1C(=O)N1CCN(c2cccc(Cl)c2)CC1`, the max activation was -5.06% (inactive). As for `CCOc1ccc(NC(=O)CN2CCN(CC(=O)Nc3ccc(OC)cc3)CC2)cc1`, the figure is 10.4% (inactive) and 34.5% (active); as for `COc1ccc(-c2nc3n(c2Br)CCC3)cc1`, 8% (inactive); as for `COC(=O)c1ccccc1NS(=O)(=O)c1ccc2c(c1)CCCN2C(C)=O`, -8.34% (inactive).

As for `CCc1ccccc1NC(=O)CN(C)S(=O)(=O)c1ccc2c(c1)c(=O)n(C)c(=O)n2C`, the max activation is -4.93% (inactive).

As to `Cc1ccc(S(=O)(=O)N2CCCc3cc(NS(=O)(=O)c4cc(C)ccc4C)ccc32)cc1`, the max activation is 7.92% (inactive). In the case of `N#CCSc1nc2ccc(N3CCOCC3)cc2c(=O)n1CCc1ccccc1`, the max activation was 3.32% (inactive). As for `Cc1oc2ccc(O)c(CN3CCCCC3)c2c1C(=O)Nc1cccc(C(F)(F)F)c1`, the figure is 0.725% (inactive); as for `Fc1ccc2[nH]c3c(N4CCN(Cc5ccc6c(c5)OCO6)CC4)ncnc3c2c1`, 9.79% (inactive).
